Laboratory results as given in PMC4336329 (PLoS ONE, 2015).
In all, about 310,000 compounds went through this assay and about 14,000 (4.5%) showed an effect of 50% or more. The effect is printed as a negative number. This is one part of a sample in which strong results are shown more often than they occur.

These compounds were tested against human ether-à-go-go-related gene (hERG) potassium channel (human, UniProt Q12809) (assay: primary screen, population patch clamp on CHO cells stably expressing hERG; higher = less effect of the substance).
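Further: peak tail current of the secondary pulse compared with the same well before compound.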

Sequence of human ether-à-go-go-related gene (hERG) potassium channel (Q12809 whole entry, looked up): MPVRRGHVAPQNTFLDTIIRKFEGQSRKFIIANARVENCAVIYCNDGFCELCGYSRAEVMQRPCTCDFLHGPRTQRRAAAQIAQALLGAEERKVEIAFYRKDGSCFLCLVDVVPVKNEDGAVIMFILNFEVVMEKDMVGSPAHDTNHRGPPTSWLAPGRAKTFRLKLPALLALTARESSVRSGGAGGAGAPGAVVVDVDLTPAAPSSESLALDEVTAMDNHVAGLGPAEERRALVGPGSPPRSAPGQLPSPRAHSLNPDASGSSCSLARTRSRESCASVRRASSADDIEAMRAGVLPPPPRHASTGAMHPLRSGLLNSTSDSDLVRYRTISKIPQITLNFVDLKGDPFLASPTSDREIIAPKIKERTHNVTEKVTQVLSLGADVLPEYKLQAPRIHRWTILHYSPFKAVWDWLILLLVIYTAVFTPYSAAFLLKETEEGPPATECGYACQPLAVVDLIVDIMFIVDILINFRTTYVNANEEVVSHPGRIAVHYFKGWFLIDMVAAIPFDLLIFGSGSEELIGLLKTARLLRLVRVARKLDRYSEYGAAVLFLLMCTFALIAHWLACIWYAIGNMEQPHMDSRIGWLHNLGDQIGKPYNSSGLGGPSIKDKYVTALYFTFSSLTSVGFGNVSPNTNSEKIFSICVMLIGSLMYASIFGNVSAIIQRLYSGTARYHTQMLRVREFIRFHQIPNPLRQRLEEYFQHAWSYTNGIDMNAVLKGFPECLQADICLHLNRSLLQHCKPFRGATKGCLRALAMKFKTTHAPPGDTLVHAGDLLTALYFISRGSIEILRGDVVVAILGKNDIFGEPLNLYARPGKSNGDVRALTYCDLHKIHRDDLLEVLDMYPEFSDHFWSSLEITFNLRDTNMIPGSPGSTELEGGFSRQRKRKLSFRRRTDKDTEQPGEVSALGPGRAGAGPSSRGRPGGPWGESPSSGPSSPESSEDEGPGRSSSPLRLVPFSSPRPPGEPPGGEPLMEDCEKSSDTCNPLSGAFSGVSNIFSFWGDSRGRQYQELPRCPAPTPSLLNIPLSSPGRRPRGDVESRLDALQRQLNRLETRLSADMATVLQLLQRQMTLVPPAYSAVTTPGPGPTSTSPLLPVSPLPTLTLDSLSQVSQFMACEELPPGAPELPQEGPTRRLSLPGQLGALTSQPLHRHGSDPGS

| Structure (SMILES) | hERG current change (%, negative = inhibition) at 10uM [%] |
| --- | --- |
| COc1ccc(Cl)cc1NC(=O)NCC1CCN(Cc2cc(C)ccc2C)CC1 | -67.7 |
| O=C(CCC(=O)Nc1ccccc1Cl)N/N=C/c1ccccc1 | 16.5 |
| COCC(=O)Nc1nc2n(n1)C(c1ccc(Cl)cc1)CC(c1ccc(OC)cc1)N2 (centres unmarked) | -73.8 |
| Cc1cccc2cc3ccccc3nc12 | 4.66 |
| OC(CNCCc1ccccc1)c1ccccc1 (centres unmarked) | -0.0558 |
| CSC1=NCCN1C(=O)COc1ccccc1 | 11.3 |
| Cc1ccc(S(=O)(=O)CCC(=O)OCC(=O)c2c(N)n(CC(C)C)c(=O)n(C)c2=O)cc1 | -27.9 |
| Cc1nn(CC#N)c(=O)n1-c1ccccc1F | 10.8 |
| Cc1cccc(NC(=O)C2NC(=O)CC2c2ccccc2)c1C (centres unmarked) | 1.2 |
| COc1ccc(CCN2C(=O)CC(N3CCN(S(=O)(=O)c4ccccc4)CC3)C2=O)cc1 (centres unmarked) | -18.7 |
| O=C(O)c1ccc(S(=O)(=O)N2CCCc3ccccc32)cc1 | 19.7 |
| CCOC(=O)CC(NC(=O)c1cc2ccccc2oc1=O)c1cccc([N+](=O)[O-])c1 (centres unmarked) | -58.5 |
| CCOC(=O)C1(Cc2ccccc2)CCN(Cc2cnn(CC)c2)CC1 | -21.2 |
| O=C(Nc1ccc(C(=O)N2CCCCC2)cc1)c1ccc(Br)cc1 | 3.55 |
| C/C(=N\N1C(C)CCCC1C)c1ccccc1O (centres unmarked) | 14.1 |
| c1ccc(CSc2ccc(-c3cccnc3)nn2)cc1 | -13.7 |
| Cc1cc(N2CCN(S(=O)(=O)c3ccc(C)c(C)c3)CC2)c2ccccc2n1 | -64.6 |
| O=C(CCn1cccc1)NC1CCCc2ccccc21 (centres unmarked) | 4.95 |
| Cc1cc(C)c(C(=O)N(C)C2CCCN(Cc3ccccc3F)C2)o1 (centres unmarked) | -0.652 |
| CS(=O)(=O)Nc1ccc(C2=NN(C(=O)C3CCCCC3)C(c3cccs3)C2)cc1 (centres unmarked) | -22.8 |
| COc1ccc(/C=C(/NC(=O)c2ccccc2)C(=O)NCCCn2ccnc2)cc1OC | 19 |
| O=C(c1ccc(CN2CCOCC2)cc1)N1CCN(Cc2ccccc2)CC1 | 15.4 |
| CN(C)C=O.CNC(=O)CSc1nc2nc(C)cc(C)n2n1 | 0.176 |

| Structure (SMILES) | hERG current change (%, negative = inhibition) at 10uM [%] |
| --- | --- |
| Cc1cc([N+](=O)[O-])nn1CC(=O)Nc1c(C)n(C)n(-c2ccccc2)c1=O | 18.4 |
| CCOc1[nH]n(-c2ccccc2)c(=O)c1C=NCc1ccncc1 | -50 |
| Cc1ccc(OCCCCCN2CCOCC2)cc1 | 4.39 |
| COc1ccc(-c2c(-c3cc(OC)cc(OC)c3)n(C)c3ccc(-c4cccc5[nH]ccc45)cc23)cc1 | 16.7 |
| Cc1ccc(NC(=O)CCNC(=O)c2ccc([N+](=O)[O-])cc2)cc1C | -0.694 |
| O=C(CN1CCN(Cc2ccccc2)CC1)NC(=O)NC1CCCCC1 | -46.3 |
| CCN(CC)CCCNC(=O)CN1N=C(c2ccc(OC)cc2)CCC1=O | 14.5 |
| C/C(CC(=O)Nc1ccc2c(c1)OCCO2)=N\NC(=O)Cc1ccc(Cl)cc1 | 11.2 |
| Cc1cccc(-c2onc3ccc(C(=O)/C=C/N(C)C)cc23)c1 | -42 |
| O=C(Cn1nnc2ccccc21)c1ccc(Cl)cc1 | -4.9 |
| Cc1cc(C)nc(-n2nc(C)c3c(C(F)F)cc(C)nc32)n1 | 15.3 |
| CCOCCCN1C(=O)C(=O)N(CC(=O)N2c3ccccc3NC(=O)CC2C)C1=O (centres unmarked) | 17.2 |
| O=C(NCCO)C(=O)NCC1OCCCN1S(=O)(=O)c1cc(F)ccc1F (centres unmarked) | 13.6 |
| Cc1cc(C)c(NC(=O)CN(C)CC(=O)N(C)CC(=O)Nc2c(Cl)cccc2Cl)c(C)c1 | 9.65 |
| Cc1cc(NN)nc(NS(=O)(=O)c2ccccc2)n1 | 25.7 |
| CCOC(=O)C1CCCN(C(=O)c2cc(-c3ccncc3)nc3ccccc23)C1 (centres unmarked) | -32.4 |
| Cc1nnc(C)n1/N=C/c1ccc(-c2ccccc2Cl)o1 | -11.3 |
| O=C1COc2ccc(N3C(=O)c4ccccc4C3=O)cc2N1 | 27.5 |
| CC(C)(C)C(=O)Nc1cc2c3c(c1)CC(=O)N3CCC2 | 18.3 |
| COc1ccc(CCNC(=S)Nc2cccc(C)c2)cc1 | -8.64 |
| CCN(Cc1ccccc1)C(=O)c1cccc(S(=O)(=O)N2CCN(Cc3ccccc3)CC2)c1 | -19.6 |
| CO/N=C/c1ccc(N2CCCC2)c([N+](=O)[O-])c1 | -1.34 |
| O=C(NCc1ccccc1Cl)C(=O)NCC1OCCN1S(=O)(=O)c1cccs1 (centres unmarked) | -15 |

| Structure (SMILES) | hERG current change (%, negative = inhibition) at 10uM [%] |
| --- | --- |
| Cc1cc(Cn2nc(-c3ccccc3)cc2C(=O)NCC2CC2)on1 | 9.32 |
| CCOc1ccc(NC(=O)C2CCCN2S(=O)(=O)c2ccc3c(c2)C(C)(C)C(=O)N3C)cc1 (centres unmarked) | -6.75 |
| CCC(NC(=O)c1ccccc1NC(=O)c1ccco1)C(=O)NNC(=O)c1ccncc1 (centres unmarked) | 8.86 |
| CN1CCN(c2ccc(Cl)cc2NC(=O)c2ccc(=O)n(C)n2)CC1 | -58.3 |
| CC(C)Oc1cccc(C(=O)C2CCCN(C(=O)c3cc(C4CC4)[nH]n3)C2)c1 (centres unmarked) | -19.9 |
| O=C(NCc1cccnc1)C(=O)NCC1CCCO1 (centres unmarked) | 21.5 |
| COC(=O)CC(NC(=S)NC(=O)c1ccccc1)c1ccc(Br)cc1 (centres unmarked) | 6.8 |
| O=C(O)Cn1nc(C(F)(F)F)c2c1CCC2 | 20.4 |
| Br.Cc1cccc(N2C(=O)SC(SC(=Nc3ccccc3)Nc3ccccc3)C2=O)c1 (centres unmarked) | 15.3 |
| COc1ccc(CN(CCCN2CCOCC2)C(=O)Nc2ccccc2)cc1OC | -10.9 |
| CC(=O)Nc1ccc(S(=O)(=O)N2CCN(c3ccccn3)CC2)cc1 | -3.36 |
| CC12CCC(C(=O)N(CCCCN3CCN(Cc4ccccc4)CC3)C1=O)C2(C)C.Cl (centres unmarked) | -45.2 |
| O=C(c1ccccc1Oc1ccccc1)N1CCN(c2ccc(F)cc2)CC1 | -33.9 |
| COC(CNC(=O)CCc1c(C)nc2c(-c3ccc(F)cc3)c(C)nn2c1C)OC | -21.8 |
| Cc1ccccc1N1CCN(CCC(=O)Nc2ccc(F)cc2)CC1 | -67.5 |
| CCOC(=O)N1CCc2c(sc(NC(=O)CN3CCN(C)CC3)c2C(=O)Nc2ccccc2)C1 | -77.2 |
| COc1ccc(-n2c(N)c(C(=O)NCc3ccco3)c3nc4ccccc4nc32)c(OC)c1 | 0.913 |
| COc1ccc(N2CCN(C(=O)c3cc(=O)[nH]c4ccccc34)CC2)cc1 | -0.412 |
| c1ccc(C2CCC(N3CCC(N4CCCCC4)CC3)CC2)cc1 (centres unmarked) | 10.8 |
| CCN(CC)CCN(C(=O)c1ccc2c(c1)CCCC2)c1nc2ccc(OC)cc2s1.Cl | -5.4 |
| O=C(CN(c1cccc(Cl)c1)S(=O)(=O)c1ccc(Cl)cc1)NCc1ccccn1 | -53.1 |
| CSc1ccccc1NC(=O)COc1ccccc1C | 6.39 |
| O=C1N(Cc2cccnc2)C[C@@H]2C[C@@H](c3cccc(OC4CCCC4)c3)N3CCC[C@@]123 | -69.5 |

| Structure (SMILES) | hERG current change (%, negative = inhibition) at 10uM [%] |
| --- | --- |
| O=C(c1cccc(S(=O)(=O)N2CCOCC2)c1)N(Cc1ccc(F)cc1)Cc1ccco1 | -88.4 |
| CCN1/C(=C/c2ccc3cc(C)ccc3[n+]2CC)Sc2ccccc21.[I-] | -90.6 |
| CCOC(=O)C1CCN(c2c(NCc3ccc(C(=O)NCCOC)cc3)c(=O)c2=O)CC1 | -7.38 |
| CN(C(=O)/C=C/c1ccccc1)C1CCCCC1 | 1.32 |
| Cc1nn(C)cc1C(=O)/C=C/c1ccc([N+](=O)[O-])cc1 | -12.4 |
| O=C(CCN1C(=O)/C(=C/c2ccccc2Cl)SC1=S)NNC(=O)c1ccccc1O | -6.37 |
| O=C(CNS(=O)(=O)c1ccc(Br)s1)N1CCN(c2ccc(F)cc2)CC1 | -25.2 |
| C/C(=N/NC(=O)CNC(=O)Cc1ccccc1)c1ccc(Cl)cc1 | 5.97 |
| COCCn1cnnc1SCC(=O)Nc1sccc1C(N)=O | -2.66 |
| CCOC(=O)N1CCN(C(=O)C2CCC(=O)N(Cc3cccc(C(F)(F)F)c3)C2)CC1 (centres unmarked) | -11.1 |
| Cc1csc(NC(=O)c2nc(-c3ccccc3)n(-c3ccccc3)n2)n1 | -79.2 |
| Cc1ccnc(NC(=O)C2CCCN(c3ncnc4c3nc3n4CCCCC3)C2)c1 (centres unmarked) | -45.6 |
| CCOC(=O)N1CCN(C(=O)c2ccc(NS(=O)(=O)c3ccc(F)cc3)cc2)CC1 | -1.81 |
| O=[N+]([O-])c1ccc(Cc2ccncc2)cc1 | -26.9 |
| CCCOC(=O)c1ccc(O)cc1 | 16.5 |
| CC(C)NC(=O)C1CCN(Cc2cnn(-c3ccccc3)c2-n2cccc2)CC1 | -8.99 |
| COc1cc(C(=O)OC(C)C(=O)NC(=O)NC2CCCCC2)ccc1OC(F)F (centres unmarked) | -51.2 |
| CCOC(=O)C1=C(CC)OC(N)=C(C#N)C1c1ccsc1 (centres unmarked) | 1.69 |
| COc1ccc(CCNC(=O)c2cc(=O)n(C)c(=O)n2C)cc1OC | -0.242 |
| O=C(C1CCC1)N1CCN(c2ccnc3cc(Cl)ccc23)CC1 | -71.4 |
| Cc1ccccc1-n1c(SCC(=O)N(C)C2CCS(=O)(=O)C2)nc2ccccc2c1=O (centres unmarked) | 11.6 |
| OCC1(Cc2ccccc2)CCN(Cc2ccccn2)CC1 | -9.51 |
| CCCC1=C(C(=O)OCC)C(c2ccc(F)cc2)n2ncnc2N1 (centres unmarked) | -21.3 |
